# Shown are actives, neighbours in structure and some others; about 22% of the full set was active somewhere.
# Shiga toxin inh = blocks Shiga toxin action in Vero cells. Vero cells, Shiga toxin protein synthesis inhibition reporter. inhibition, % at 38.7 µM. 290,000 tested, 9.2% active. AID 2315; in the data active means inhibition mostly above about 28%, no sharp cut-off; inactive means mostly below about 43%; further: 0% is about no effect
# Pf growth 96h = inhibits malaria parasite growth, 96 h | P. falciparum luciferase reporter growth, 96 h | 320,000 tested, 6.9% active | Potency, µM (titrated, usually from 28.7 µM), inactives show at the top dose activity change, negative = inhibition, usual class: inhibitors | AID 504834; further: potency means the concentration at half of the fitted maximal effect; on the % scale 0 is the no-effect control and ±100 the full control effect
#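 Infected RBCs, 2% Hct / 0.05% parasitemia final; luciferase-reporter P. falciparum; cpd 96 h, 37 C, 5% CO2; luciferase detection reagent; luminescence.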
# CHX counter = affects cycloheximide protein synthesis inhibition readout, counter-screen | cell reporter, cycloheximide protein synthesis inhibition counterscreen | max response, % | AID 2314 | 300,000 tested, 12% active; in the data active means max response mostly above about 13%, no sharp cut-off; inactive means mostly below about 14%; further: read at 38.3 µM for the half of the compounds with a filed dose; 0% is about no effect
# Pf growth 48h = P. falciparum growth inhibition at 48 hours (one generation); P. falciparum luciferase growth in erythrocytes, 48 h; Potency, µM (doses to about 28.7 µM), for the others: at the highest dose activity change, negative = inhibition, usual class: inhibitors; 310,000 tested, 5.9% active; AID 504832; further: potency means the concentration at half of the fitted maximal effect; on the % scale 0 is the no-effect control and ±100 the full control effect
#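 Parasite viability was followed by luminescence of a genomically integrated firefly luciferase. Cultures held 0.1% parasitemia at 2% hematocrit (final), incubated under 5% CO2 at 37 C.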
# LmPK inhibitor = blocks Leishmania mexicana pyruvate kinase activity | 290,000 tested, 0.37% active | Q27686 | AID 1721 | Potency, µM (highest dose often 57.5 µM), inactives show at the highest dose activity change, negative = inhibition, usual class: inhibitors | purified LmPK, Kinase-Glo ATP luminescence, 1 h; further: potency means the concentration at half of the fitted maximal effect; on the % scale 0 is the no-effect control and ±100 the full control effect
# Target sequence (Q27686 whole entry, looked up): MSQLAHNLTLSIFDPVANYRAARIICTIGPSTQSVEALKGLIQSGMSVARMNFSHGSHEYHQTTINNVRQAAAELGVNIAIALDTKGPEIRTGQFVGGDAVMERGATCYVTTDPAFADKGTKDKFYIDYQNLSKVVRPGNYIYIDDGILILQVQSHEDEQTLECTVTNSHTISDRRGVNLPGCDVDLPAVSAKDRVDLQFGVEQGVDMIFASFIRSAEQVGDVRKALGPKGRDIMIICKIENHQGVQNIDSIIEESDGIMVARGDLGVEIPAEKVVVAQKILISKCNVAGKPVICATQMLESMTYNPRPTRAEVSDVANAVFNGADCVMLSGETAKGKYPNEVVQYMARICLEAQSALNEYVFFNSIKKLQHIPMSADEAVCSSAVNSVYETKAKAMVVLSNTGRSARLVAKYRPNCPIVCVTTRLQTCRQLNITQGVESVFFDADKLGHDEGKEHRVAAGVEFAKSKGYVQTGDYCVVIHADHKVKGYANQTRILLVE
#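 Purified LmPK (0.1 nM) converted ADP (0.1 mM) to ATP with PEP (0.5 mM) in imidazole buffer pH 7.2 with KCl and MgCl2, 1 h at room temperature. ATP was read by Kinase-Glo luminescence; data normalized to uninhibited and no-enzyme controls.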
# An asterisk follows results filed as active; ? = inconclusive; · = no result shown; [ ] = another dose, or the depositor's remark. Unless noted, the call rests on the fitted dose curve; in most records, active means well fitted inhibition curve with a large enough effect; inconclusive means small, poorly fitted or top-dose-only effect, or another doubt; inactive means no such curve, though single readings can be large or run the other way.
SMILES,Shiga toxin inh,Pf growth 96h,CHX counter,Pf growth 48h,LmPK inhibitor
CCOC(=O)c1c(SC)[nH]c2c(Cl)cccc2c1=O,4.2,38.4%,-1.5,8.6%,2.9%
Cc1cc(OCc2nn[nH]n2)c2c(C)c(Cc3ccccc3)c(=O)oc2c1,-4.7,26.4%,-4.5,0.0%,1.6%
Fc1ccc(NC(=S)NNc2ncc(C(F)(F)F)cc2Cl)c(F)c1,47.5*,10.4µM*,21.4,9.28µM*,3.3%
Cc1ccc(NC(=O)COC(=O)/C(=C/c2cccs2)c2cccs2)cc1S(=O)(=O)N(C)C,89.4*,5.1%,31.0*,39.9%,-0.8%
O=C(O)C(=O)Nc1nc(-c2ccc3c(c2)OCCO3)cs1,26.2*,21.1%,14.4*,38.1%,-10.6%
CC(C)N1CC(COc2ccc(Cl)cc2Cl)OC1=O (stereo not given),34.7,19.7%,16.4,2.2%,0.2%
O=C(Nc1ccc(C2=NCCN2)cc1)c1ccc(Cl)c(C(=O)Nc2ccc(C3=NCCN3)cc2)c1,-6.5,0.208µM*,-1.5,2.33µM*,-2.2%
CCOC(=O)c1ccc(NC(=O)c2cn(-c3ccccc3)nc2-c2ccncc2)cc1,-1.6,0.0%,-2.9,4.15µM*,4.1%
Cn1nnc2cc(C(=O)Nc3ccccc3F)ccc21,54.7*,-6.8%,31.4*,74.7%,-0.2%
CC(C)Oc1ccc(OCCn2c(S(=O)(=O)O)nc3c(N)ncnc32)cc1,-9.8,?,-1.7,-2.0%,-5.7%
CC(C)C(OC(=O)c1ccccc1)c1nccc2ccccc12 (stereo not given),85.7*,31.9%,48.8*,-0.8%,5.5%
CC(C)c1cc(C(=O)Nc2cc(Br)ccc2O)no1,119.7*,·,35.8*,?,0.5%
COc1cc(/C=N\NC(=O)CN2CCOCC2)ccc1OCC(=O)Nc1ccc(C)c(C)c1,35.0*,9.28µM*,14.2*,?,0.9%
O=C(NCc1ccncc1)C1CCN(S(=O)(=O)c2cccc(C(F)(F)F)c2)CC1,-7.5,?,-4.3,-3.7%,0.3%
CCc1cccc(NC(=O)CCS(=O)(=O)c2ccc(Br)cc2)c1,-6.5,-3.6%,7.1,12.9%,0.4%
CC1CN(c2nc3c(c(=O)n(Cc4ccc(Cl)cc4)c(=O)n3C)n2C)CC(C)O1 (stereo not given),-4.2,2.33µM*,-1.3,5.86µM*,2.9%
CC1CN(C(=O)CCC(=O)NCCCc2ccccc2)c2ccccc2O1 (stereo not given),-2.7,-24.0%,-0.6,-12.9%,-7.2%
CC1CC(C)CN(C(=O)/C(=C\c2ccccc2)c2ccccc2)C1 (stereo not given),-7.0,93.2%,8.3,1.85µM*,0.8%
Fc1ccc(C(c2nnnn2C2CCCCC2)N2CCCC2)cc1 (stereo not given),-22.1,-32.8%,-1.1,13.1µM*,3.0%
O=C(N/N=C/c1ccc(Cl)cc1)c1cc(-c2cccnc2)nc2ccccc12,-4.2,?,10.1,?,-2.9%
CCOCCn1c(N2CCCC2)nc2c1c(=O)[nH]c(=O)n2C,·,?,1.3,41.8%,41.3%
CCc1ccccc1NC(=O)C1(S(=O)(=O)c2ccc(C)cc2)CC1,6.3,88.8%,-2.2,16.5%,2.1%
O=C(Nc1ccccc1Br)C1CCCN1S(=O)(=O)c1cccc2nsnc12 (stereo not given),12.9,?,-1.5,-1.9%,2.2%
O=C(CCN1C(=O)/C(=C\c2ccccc2)SC1=S)Nc1ccc(C(=O)O)cc1,-3.1,-11.4%,3.6,27.9%,-0.3%
c1csc(-c2nc3ccccn3c2NC2CCCCC2)c1,-19.4,1.9%,-3.0,4.7%,-2.1%
SMILES,Shiga toxin inh,Pf growth 96h,CHX counter,Pf growth 48h,LmPK inhibitor
CC(C)CCNC(=O)CNC(=O)[C@@H](C)NC(=O)[C@@H](N)Cc1ccc(O)cc1,-8.0,·,-4.3,·,·
Cc1ccc(NC(=S)NNc2ncc(C(F)(F)F)cc2Cl)cc1,-8.0,10.4µM*,-8.5,?,-6.0%
O=C(NNC(=O)c1cc(Cl)nc2ccccc12)c1ccccc1F,·,2.6%,·,25.2%,·
COc1cccc(CNC(=O)CCC2CCCN(c3cc(C)nc(N4CCCC4)n3)C2)c1 (stereo not given),-2.6,11.7µM*,0.9,?,-5.1%
Cc1ccc2nc(/C(C#N)=C/c3ccccc3C(=O)O)[nH]c2c1,55.4,?,18.5*,2.08µM*,-1.0%
Cc1ccc(/C=C2/NC(=O)N(Cc3ccccc3)C2=O)o1,9.0,-17.8%,-0.8,-19.1%,-4.4%
CC(C)(C)NC(=O)C(c1ccc(F)cc1)N(Cc1ccco1)C(=O)Cn1nnc(-c2cccs2)n1 (stereo not given),9.5,?,3.4,5.86µM*,2.0%
COc1cc2c(CCNC(C)=O)c[nH]c2cc1Cl,·,11.5%,·,14.5%,·
Nc1c(-c2ccc(Cl)cc2)cnn1-c1cccc([N+](=O)[O-])c1,87.1*,428.1%,19.3*,32.2%,1.8%
CCC(c1nnnn1Cc1ccco1)N(CCc1ccccc1)Cc1cc2cc(C)ccc2[nH]c1=O (stereo not given),-16.9,314.3%,-7.1,13.1µM*,4.2%
Cc1ccc(NS(=O)(=O)c2ccc(C(=O)NCC(c3ccco3)N3CCCCC3)cc2)cc1 (stereo not given),·,?,·,-8.5%,·
Cc1nn(CCC(=O)N2CCN(S(=O)(=O)c3ccccc3)CC2)c(C)c1C,-2.9,?,-3.6,-7.7%,-2.8%
O=C(Nc1ccc(N2CCOCC2)c(S(=O)(=O)Nc2ccccc2Cl)c1)c1ccccc1,·,?,·,10.4µM*,·
CCOC(=O)c1ccc(NC(=O)c2nc[nH]c2C(=O)NCCCNC(=O)c2[nH]cnc2C(=O)Nc2ccc(C(=O)OCC)cc2)cc1,·,?,·,0.1%,·
CC(C)(C)c1ccc(C(=O)N2CCC(C(=O)NC3CCCCCC3)CC2)cc1,77.4,-19.8%,12.4,-7.6%,3.9%
CC(C)(C)NC(=O)c1ccc(COc2ccc(Cl)cc2Cl)o1,19.1,?,-2.0,-9.6%[0.00184 µM],3.3%
CC(CCc1ccccc1)NC(=O)COC(=O)c1cccs1 (stereo not given),-18.4,32.5%,1.2,11.0%,-3.6%
Nc1cccnc1Oc1ccc(F)cc1F,-2.7,29.9%,1.1,?,2.7%
COCCN1C(=O)N(c2cccc(OC)c2)C(=O)C1CC(=O)Nc1cccc(F)c1 (stereo not given),-3.4,4.15µM*,-1.3,-0.7%,-6.2%
C=CC(C)(O)CC/C=C(\C)CCC=C(C)C (stereo not given),·,3.2%,·,2.5%,·
CN(C)S(=O)(=O)c1cccc(C(=O)OCC(=O)Nc2ccc3c(c2)OCCO3)c1,·,40.1%,·,7.1%,·
O=C(N/N=C/c1cc([N+](=O)[O-])ccc1O)c1cc(-c2ccccc2)nc2ccccc12,-12.8,-72.8%,6.0,2.94µM*,1.9%
N#CC1=C(N)C(C#N)(C#N)C(c2cccnc2)C2CC(c3ccccc3)CC=C12 (stereo not given),-17.0,11.7µM*,-1.6,?,-2.9%
O=C(O)c1cccc(NC(=O)c2cccc(S(=O)(=O)N3CCc4ccccc43)c2)c1,16.9,-16.9%,-1.8,-6.9%,0.1%
CC(C)c1ccc(C2(O)C(=O)Nc3cc(Br)ccc32)c(O)c1 (stereo not given),-1.4,13.1µM*,0.9,13.1µM*,-1.0%

# Source: PubChem BioAssay (National Center for Advancing Translational Sciences (NCATS))
